D2 ag-1 – HTS Assay for Allosteric Agonists of the Human D2 Dopamine Receptor: Primary Screen for Agonists; HEK293 T-REx D2 cells, calcium flux agonist mode; activation, % at 2 µM; 340,000 compounds, 0.53% hits;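 active = activation over 3 SD above normal in the single-dose calcium agonist read, cut at about 30% in these data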; note: 0% is about no effect
Target sequence (P14416 whole entry, looked up): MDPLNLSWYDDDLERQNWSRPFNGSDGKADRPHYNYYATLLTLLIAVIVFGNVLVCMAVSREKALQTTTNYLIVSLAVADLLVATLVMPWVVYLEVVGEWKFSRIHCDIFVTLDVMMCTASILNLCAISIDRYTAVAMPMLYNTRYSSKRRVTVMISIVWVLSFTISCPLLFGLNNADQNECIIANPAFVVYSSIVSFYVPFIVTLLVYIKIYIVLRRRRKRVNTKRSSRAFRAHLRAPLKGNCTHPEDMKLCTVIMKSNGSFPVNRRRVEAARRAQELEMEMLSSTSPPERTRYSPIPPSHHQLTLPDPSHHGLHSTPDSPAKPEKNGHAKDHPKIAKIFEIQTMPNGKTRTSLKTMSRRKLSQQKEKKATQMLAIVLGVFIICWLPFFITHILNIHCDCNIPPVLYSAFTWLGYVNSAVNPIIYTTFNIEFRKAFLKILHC
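Tetracycline-induced HEK293 T-REx cells with force-coupled D2 receptor, plated overnight at 30 C, loaded with no-wash calcium dye. After a 10 s baseline, compound was pin-added and calcium flux read kinetically for 180 s; calcium rises flagged agonists.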
D2 PAM-1 – Beta-Arrestin HTS for Positive Allosteric Modulators of the Human D2 Dopamine Receptor: Potentiators | D(2) dopamine receptor (Homo sapiens), P14416 | DiscoveRx D2 beta-arrestin cells, luminescence, 90 min; 100% = 57 uM dopamine signal | potentiation, % (test concentration not listed) | 360,000 compounds, 0.23% hits; in the data active = potentiation above about 50%; inconclusive = mostly about 30% to 49%
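PathHunter D2 cells, attached overnight at 37 deg C, received compound in DMSO plus dopamine at EC20 (50 nM final) for 90 min at 37 deg C. Beta-arrestin recruitment was read as luminescence after 1 h with detection reagent at ambient temperature.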
D2 PAM-2 – HTS Assay for Positive Allosteric Modulators of the Human D2 Dopamine Receptor: Primary Screen for Potentiators | D(2) dopamine receptor (Homo sapiens), P14416 | HEK293 T-REx D2, calcium flux, EC20 dopamine potentiation | potentiation, % at 10 µM | 340,000 compounds, 0.34% hits | AID 485347, 2010;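 active = potentiation over 3 SD above the plate norm, cut at about 30% in these data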; note: 0% is about no effect
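Primary screen. Calcium kinetics in induced HEK293 T-REx D2 cells: compound pre-addition 180 s, EC20 dopamine, 180 s more.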
D2 ag-2 – Beta-Arrestin HTS for Positive Allosteric Modulators of the Human D2 Dopamine Receptor: Agonists; D(2) dopamine receptor (Homo sapiens), P14416; DiscoveRx PathHunter D2 beta-arrestin, luminescence, 90 min; 100% = 57 uM dopamine signal; activation, % (no concentration beside the values); 360,000 compounds, 0.084% hits; AID 624465, 2012; in the data active = activation above about 40%; inconclusive = between about 15% and that limit
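DiscoveRx PathHunter D2 beta-arrestin cells (2,100/well) attached overnight, then compound-stimulated 90 min at 37 C in HBSS/10 mM HEPES/0.1% Tween-20 buffer; beta-galactosidase complementation read by luminescence after 1 h at ambient temperature. Dopamine 57 uM final (EC100) as control.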
D2 antag – HTS Assay for Allosteric Antagonists of the Human D2 Dopamine Receptor: Primary Screen for Antagonists; D(2) dopamine receptor (Homo sapiens), P14416; HEK293 TREx D2 cells, calcium flux, dopamine EC80; inhibition, % at 10 µM; 340,000 compounds, 2% hits; AID 485344, 2010; in the data active = inhibition above about 30%; inactive = below that, where a call was filed; note: 0% is about no effect
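Compounds are added to dye-loaded, induced HEK293 T-REx cells coupled to calcium release via D2; after a 3 min kinetic read an EC80 dopamine stimulus is given and fluorescence is recorded for 3 more min.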
An asterisk follows results filed as active; ? = inconclusive; / = no result given. Shown are actives, neighbours in structure and some others; about 2.4% of the full set was active somewhere.

SMILES	D2 ag-1	D2 PAM-1	D2 PAM-2	D2 ag-2	D2 antag
Cc1ccc(NC(=O)CCNCc2ccco2)cc1S(=O)(=O)N(C)C	-6.4	-20.9	-10.1	1.7	33.6*
Cc1nn(C)c2c1c(C(F)(F)F)cc(=O)n2CC(=O)NCc1ccccc1Cl	0.6	/	-10.9	/	/
CC1=C(C(=O)OCC2CCCO2)C(c2coc3ccc(Cl)cc3c2=O)C2=C(CCCC2=O)N1 (stereo not drawn)	-0.3	-26.1	22.6	-0.8	0.9
CCOc1ccc(NC(=S)NCc2ccc3[nH]c(C)cc3c2)cc1	-0.7	-14.0	-6.6	0.3	17.7
CCOC(=O)C1CCN(C(=O)CCc2ccccc2)CC1	0.1	-5.1	-3.6	-3.8	-3.6
CCOc1ccccc1N1CCN(CC(=O)NC(C)c2ccccc2)CC1 (stereo not drawn)	0.3	-23.2	-20.2	2.7	100.3*
CN(C)S(=O)(=O)c1ccc2c(c1)N(CC(=O)NCc1ccccc1)C(=O)C1CCCCN21 (stereo not drawn)	-0.2	/	6.2	/	/
COc1cccc(CN2CCC(Oc3ccc(C(=O)N4CCCCC4)cc3)CC2)c1	0.2	-17.6	-1.9	-3.0	-9.0
COC(=O)c1ccccc1NC(=O)Cn1c(=O)n(-c2ccc(Cl)cc2)c(=O)c2c(C)c(C)sc21	/	/	12.7	/	/
Cc1ccccc1NC(=S)N1CCCC(c2nc3ccccc3[nH]2)C1 (stereo not drawn)	0.3	-20.6	-0.8	-5.5	32.0*
O=C(COC(=O)C1CCN(S(=O)(=O)c2cccs2)CC1)Nc1ccccc1Br	0.7	-5.4	0.9	12.2	-27.7
Cc1ccccc1NC(=O)Cn1c(=O)n(CCC(=O)N2CCc3ccccc3C2)c(=O)c2ccccc21	-0.3	/	9.9	/	/
CSC1=NSC2=NC(=O)/C(=C\c3coc4ccccc4c3=O)C(=N)N12	109.7*	6.8	-8.0	2.6	29.8
CN(C)S(=O)(=O)c1ccc(C(=O)OCCc2ccccc2)cc1	0.7	0.4	36.9*	-1.6	3.1
Cc1ccc[n+](C(C)C(=O)Nc2ccc([N+](=O)[O-])cc2C)c1 (stereo not drawn)	-2.5	-9.5	-2.3	-3.1	20.6
Cc1cccc(NC(=O)CSc2nc3ccccc3nc2N2CCCCC2)c1C	-0.5	/	9.2	/	/
COc1ccccc1N1CCN(CCCCN2C(=O)C3CCCCN3C2=O)CC1 (stereo not drawn)	0.3	-28.1	-18.2	1.4	94.3*
COc1ccccc1N1CCN(CC(=O)Nc2cccc(F)c2)CC1	0.5	-15.5	-20.7	-2.6	31.3*
CCc1ccc(NC(=O)c2cc(-c3ccco3)on2)cc1	0.3	-3.8	52.8*	-0.7	-15.9
NC1=C(Cl)C(=O)c2ccc(S(N)(=O)=O)cc2C1=O	/	58.5*	/	5.9	/
O=C(CSc1nc2sc3c(c2c(=O)[nH]1)CCCC3)NCCO	0.1	-7.9	-7.9	-5.9	42.2*
Oc1ccccc1Nc1nc(-c2ccccc2)c2cc(Cl)ccc2n1	/	/	5.7	/	/
c1ccc(C2C3=C(CCCC3)Nc3ncnn32)cc1 (stereo not drawn)	0.4	-4.3	-1.7	1.1	31.5*
O=C(c1cccc(F)c1)N1CCN(C(=O)C(c2ccccc2)c2ccccc2)CC1	-2.9	-4.3	/	9.2	31.1*
O=C(CN1CCN(c2ccccc2F)CC1)Nc1ccc2c(c1)CCC2	-0.8	-0.6	-21.8	3.9	69.4*
SMILES	D2 ag-1	D2 PAM-1	D2 PAM-2	D2 ag-2	D2 antag
NC(=O)c1nc(Nc2ccccc2)sc1NC(=O)c1ccccc1Br	2.0	/	-0.7	/	/
O=c1c2nncn2c2cc(C(F)(F)F)ccc2n1CCNc1ncc(C(F)(F)F)cc1Cl	-1.9	-2.3	-3.5	-5.4	-14.6
CCOC(=O)c1c(C)[nH]c(C(=O)C(C)Sc2ccc(Cl)cc2)c1C (stereo not drawn)	-0.6	2.4	32.0*	0.9	16.1
CCCCOc1ccccc1NC(=O)CC1Sc2ccccc2NC1=O (stereo not drawn)	5.7	/	-13.4	/	/
C/C=C(\C)CN1CCc2cc(OC)c(OC)cc2C1	0.4	-15.3	30.8*	1.3	-5.3
CC(C)c1ccc2occ(-c3nn[nH]n3)c(=O)c2c1	0.9	-2.0	-3.9	-3.7	32.4*

From PubChem
